UHRF1 MBD2 ctr: blocks human UHRF1 binding to methylated DNA. UHRF1 binding to methylated oligo, TR-FRET. inhibition, % at 4.4 µM. actives 0.75% (n = 370,000). AID 687016; in the data active means inhibition above about 21%;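 further: UHRF1 SRA domain binding a hemimethylated CpG hairpin DNA probe; 0% = median of test compound wells and 100% = reference inhibitor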
PLC-gamma1 inh: inhibitors of human phospholipase C gamma1. AID 720700. actives 0.84% (n = 370,000). inhibition, % at 12.2 µM. purified PLC-gamma1, fluorogenic substrate, fluorescence; in the data active means inhibition above about 9.5%
PLC-beta3 inh: inhibitors of human phospholipase C beta3. actives 0.18% (n = 370,000). AID 720704. inhibition, % at 12.2 µM. Q01970. Purified PLC-beta3, fluorogenic substrate, fluorescence; in the data active means inhibition above about 11%;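 further: 0% = median of compound wells on plate and 100% = full blocker control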
MBD2 DNA inh: MBD2-methylated oligo binding inhibition | TR-FRET, MBD2 binding to methylated oligonucleotide | inhibition, % at 4.4 µM | actives 0.31% (n = 370,000) | AID 686964; in the data active means inhibition above about 13%
LEDGF integ inh: blocks HIV-1 LEDGF/p75-dependent DNA integration; TR-FRET IN-LEDGF/p75 DNA integration, Eu/Cy5; inhibition, % at 3.7 µM; actives 0.64% (n = 370,000); AID 743269;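 active means inhibition above the screen-wide mean plus 3 SD, cut at about 13% in these data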;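 further: signal is the Cy5 over europium emission ratio at 671 and 618 nm; 0% = plate median of compound wells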
IN multimer up: counter-screen for LEDGF/p75 integration inhibitors: HIV-1 integrase multimerization activators. shares compounds with LEDGF integ inh. TR-FRET HIV-1 integrase multimerization, biochemical. activation, % at 7.7 µM. actives 17% (n = 2,000); in the data active means activation above about 8.9%
TRFRET interf: TR-FRET optical interference, LEDGF/p75 integration counter-screen | 2,000 tested, under 10 active | AID 1053135 | shares compounds with LEDGF integ inh | inhibition, % at 7.7 µM | TR-FRET optical interference counterscreen, HIV-1 IN multimerization;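 active means inhibition above the mean over all tested compounds plus 3 SD, which no compound reached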;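 further: 0% = integrase with antibodies and DMSO and 100% = antibodies without integrase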
LEDGF integ conf: confirmation of HIV-1 LEDGF/p75-dependent integration inhibitors | shares compounds with LEDGF integ inh | TR-FRET LEDGF/p75-dependent HIV-1 integration, biochemical | inhibition, % at 3.7 µM | actives 36% (n = 2,000); in the data active means inhibition above about 14%
Starred values were filed as active, the others as inactive; . = no result given. A selection: hits, their analogues and other compounds. The true share with any hit is near 2.4%.

SMILES | UHRF1 MBD2 ctr | PLC-gamma1 inh | PLC-beta3 inh | MBD2 DNA inh | LEDGF integ inh | IN multimer up | TRFRET interf | LEDGF integ conf
C=CCc1c(C)nc(-c2ccccc2)nc1N/N=C/c1ccccc1 | -4 | -7 | -3 | 2 | 53* | -1 | 5 | 25*
N#CC(CC(=O)OCc1ccccc1)NC(=O)OCc1ccccc1 (stereo not drawn) | 0 | -1 | -1 | 1 | 33* | -1 | 6 | -3
Cc1ccc(-n2c(SCC(=O)NN=Cc3ccc(-c4ccccc4)cc3)nnc2-c2ccccc2)cc1 | -1 | 3 | 1 | 0 | -2 | . | . | .
CCc1nnc(N/N=C/c2ccccc2Cl)n1N | 9 | 6 | 7 | -4 | 46* | 0 | -1 | -1
O=[N+]([O-])c1ccc(N=Nc2ccc(O)cc2O)cc1 | 1 | 7 | 4 | -6 | 1 | . | . | .
O=C(CCCCC(=O)Nc1ccccc1)Nc1ccccc1 | 1 | 0 | -3 | 3 | 0 | . | . | .
CC(NC(=O)c1cc2ccc(C(F)(F)F)cc2nc1N)c1cccc2ccccc12 (stereo not drawn) | -1 | -18 | -5 | 6 | 3 | . | . | .
O=c1c2cc(Cl)ccc2oc2nc3n(c(=O)c12)CCCS3 | -9 | -12 | -15 | 3 | 22* | -1 | 8 | 27*
OCCCN1CCC2(CCC(c3ccccc3)CC2)C1 (stereo not drawn) | 20 | 1 | 1 | 4 | 1 | . | . | .
Cc1ccc(C(=O)Nc2c(-c3ccc(Cl)cc3)[nH][nH]c2=O)cc1 | 4 | 7 | 4 | 2 | 14* | 4 | -12 | 1
O=[N+]([O-])c1cc2oc3c(c2c(C=NCc2ccccc2)c1O)CCCC3 | -8 | -12 | -17 | -7 | 25* | 1 | -6 | 71*
O=c1cc(-c2ccc(O)c(O)c2)oc2cc(O)c(C3OC(CO)C(O)C(O)C3O)c(O)c12 (stereo not drawn) | -4 | 4 | 3 | -7 | 46* | 73* | -369 | 91*
CC1(C)CC(=O)C2=C(C1)OC1=C(C(=O)CC(C)(C)C1)C2c1ccc(O)cc1O | -3 | 3 | -22 | -5 | 17* | 8 | -40 | -1
COc1ccc(CN2C(=O)c3ccnn3CC2(C)c2nnnn2-c2c(C)cccc2C)cc1 (stereo not drawn) | -2 | -1 | 0 | -6 | 4 | . | . | .
Cc1ccc(CNC(=O)/C=C/c2cccs2)cc1 | -4 | 2 | 3 | 1 | 25* | 4 | -14 | -5
COc1c(-c2ccc(O)c(O)c2)oc2cc(O)cc(O)c2c1=O | -1 | 0 | 3 | -2 | 16* | 9.3* | -33 | 72*
COC(=O)c1ccc2nc(-c3ccc(F)cc3)c(Cc3ccccc3OC)n2c1 | 17 | -20 | -30 | 4 | -1 | . | . | .
Cc1ccccc1CNC(=O)c1cccc2c1C(=O)N(Cc1cccnc1)C2 | 3 | 3 | 4 | 10 | -6 | . | . | .
O=C(CCCCCN1C(=O)c2ccccc2C1=O)NC1CCCC1 | -1 | -1 | 0 | 1 | 66* | 0 | -2 | -3
CC(=O)c1ccc(NC(=S)Nc2ccc(N3CCOCC3)cc2)cc1 | 2 | -2 | -10 | -3 | 15* | 0 | 1 | 2
COC(=O)c1ccc2nc(-c3ccc(C)cc3)c(Cc3ccccc3)n2c1 | 10 | -48 | -82 | 3 | 14* | 9 | -28 | -2
Cc1ccc(N2C(=O)N(CC(=O)Nc3cccc(C)c3C)C(=O)C2C)cc1 (stereo not drawn) | -1 | 1 | -5 | -3 | 15* | 0 | -1 | -6
CCc1nnc(N/N=C/c2ccc(N3CCC(C)CC3)c([N+](=O)[O-])c2)n1N | -6 | 9 | 6 | -1 | 38* | 2 | -9 | 0
CC1CCN(C(=O)CCNS(=O)(=O)c2ccc(Br)cc2)CC1 | -1 | 4 | -1 | -2 | 45* | -1 | 4 | -4
Cc1ccc(-c2cc(C(=O)O)c3cc(Br)ccc3n2)o1 | 9 | -40 | -52 | 2 | 14* | 16* | -57 | 7
SMILES | UHRF1 MBD2 ctr | PLC-gamma1 inh | PLC-beta3 inh | MBD2 DNA inh | LEDGF integ inh | IN multimer up | TRFRET interf | LEDGF integ conf
O=C(/C=C/c1ccccc1)OCC(=O)c1c[nH]c2ccccc12 | -1 | -2 | -5 | -3 | 0 | . | . | .
CCc1noc(C)c1C(=O)NNC(=O)c1nn(CC)c(=O)c2ccccc12 | 0 | 2 | 2 | 3 | 1 | . | . | .
COc1ccc(-n2cnnc2SCC(=O)Nc2nc(C)c(Cl)cc2Cl)cc1 | -1 | -1 | 0 | -5 | 3 | . | . | .
O=C(CSc1nnc(-c2ccccn2)n1-c1ccc(Cl)cc1)Nc1ccc(S(=O)(=O)Nc2nccs2)cc1 | 3 | -2 | 3 | 0 | 1 | . | . | .
CC1CC(C)CN(C(=O)/C(=C\c2ccccc2)c2ccccc2)C1 (stereo not drawn) | 6 | 1 | -1 | 1 | 2 | . | . | .
CN1c2ccccc2C(C)(C)C12C=Nc1c(cc(N3CCOCC3)c3ccccc13)O2 (stereo not drawn) | 8 | -56 | -86 | -7 | 14* | 2 | -6 | -1
CCN(CC)CCCNC(=O)CSc1nc2cccnc2n1C | -3 | 2 | 1 | 0 | 3 | . | . | .
O=C(CN1CCCCCC1)Nc1cc(C(F)(F)F)ccc1Cl | 1 | -1 | -9 | 0 | -1 | . | . | .
COc1cc(CCC(=O)NCc2ccc3c(c2)OCO3)cc(OC)c1OC | 0 | -2 | -2 | 8 | 29* | 0 | 1 | -5
Cc1sc2ncnc(SCC(=O)N3CCCC3=O)c2c1C | -2 | -2 | -1 | -2 | 61* | 1 | -7 | 0
CCN(C)c1nc(C)nc2c1nnn2Cc1ccccc1 | 0 | 0 | -1 | 1 | 0 | . | . | .
O=C(NC1CC1)c1sc2cc(F)ccc2c1Cl | -1 | -1 | -5 | -1 | 21* | 0 | -1 | 2
COc1ccccc1-c1ccc(SCc2ccccc2)nn1 | -1 | -2 | -8 | 0 | 1 | . | . | .
CCC(=O)Nc1ccc2c(c1)C(=O)N(C)[C@@H]1CC[C@@H](CC(=O)NCc3ccc(OC)cc3)O[C@H]1CO2 | 4 | 3 | -4 | -1 | -2 | . | . | .
CC(=O)c1ccc(N2CCN(C(=O)C(=O)c3c(C)[nH]c4ccccc34)CC2)cc1 | -2 | -3 | -11 | 0 | 2 | . | . | .
O=C(O)Cc1ccc(N2N=C(c3ccccc3)CC2=O)cc1 | 18 | -8 | -12 | 9 | 26* | 1 | -5 | 10
